Screening data as filed in PubChem.
This is a sample that favours compounds with a hit; in the whole collection about 3.7% have one here.
Mtb betalactam: beta-lactam sensitization of Mtb H37Rv | AID 434955 | 330,000 compounds, 0.27% hits | inhibition, % at 25 µM | M. tuberculosis H37Rv growth with meropenem, percent inhibition; call rule not given here;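 note: growth measured after seven days incubation then overnight dye step; 0% = bacteria only wells and 100% = bacteria with antibiotic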
GDH-TPI counter-1: GDH-TPI coupled enzyme inhibition counter-screen; GDH-TPI coupled enzyme counterscreen, NADH absorbance; inhibition, % at 4.8 µM; 360,000 compounds, 1.2% hits; AID 588335; in the data active = inhibition above about 30%;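 note: 0% = DMSO wells and 100% = wells lacking the enzyme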
FadD28 binding: blocks FadD28 binding to the bisubstrate probe. fluorescence polarization. inhibition, % at 12.5 µM. 360,000 compounds, 0.22% hits; in the data active = inhibition above about 8.5%, passing the limit was not always enough; inconclusive = no clear call, values can overlap the other calls
Mtb UGM inh: inhibitors of M. tuberculosis UDP-galactopyranose mutase | AID 504406 | P9WIQ1 | 320,000 compounds, 0.06% hits | inhibition, % at 10 µM | purified UGM, fluorescence polarization probe displacement; in the data active = inhibition above about 10%, passing the limit was not always enough; inconclusive = no clear call, values can overlap the other calls
FBA Mtb inh: inhibits M. tuberculosis FBA enzyme; P9WQA3; purified M. tuberculosis FBA, fluorescence read-out; inhibition, % at 1 µM; 360,000 compounds, 2.3% hits;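 note: 0% = vehicle and 100% = reference inhibitor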
Target sequence (P9WQA3 whole entry, looked up): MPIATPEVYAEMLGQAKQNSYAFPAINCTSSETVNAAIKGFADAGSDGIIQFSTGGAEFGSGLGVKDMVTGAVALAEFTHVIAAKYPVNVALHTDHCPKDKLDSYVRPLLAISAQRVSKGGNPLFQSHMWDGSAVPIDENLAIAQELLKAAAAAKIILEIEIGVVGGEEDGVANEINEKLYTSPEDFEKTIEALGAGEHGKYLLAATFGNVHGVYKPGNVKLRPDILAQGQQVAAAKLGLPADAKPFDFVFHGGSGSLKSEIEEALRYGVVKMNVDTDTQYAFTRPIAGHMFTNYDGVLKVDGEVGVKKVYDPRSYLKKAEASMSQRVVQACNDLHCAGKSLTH
Rv3671c protease: inhibits the M. tuberculosis serine protease Rv3671c; AID 2606; 320,000 compounds, 0.048% hits; inhibition, % at 5.96 µM; in the data active = inhibition above about 38%;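 note: extracellular domain of Rv3671c used as enzyme; 0% = enzyme with DMSO and 100% = no enzyme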
Target sequence (P9WHR9 whole entry, looked up, the tested form may be a part): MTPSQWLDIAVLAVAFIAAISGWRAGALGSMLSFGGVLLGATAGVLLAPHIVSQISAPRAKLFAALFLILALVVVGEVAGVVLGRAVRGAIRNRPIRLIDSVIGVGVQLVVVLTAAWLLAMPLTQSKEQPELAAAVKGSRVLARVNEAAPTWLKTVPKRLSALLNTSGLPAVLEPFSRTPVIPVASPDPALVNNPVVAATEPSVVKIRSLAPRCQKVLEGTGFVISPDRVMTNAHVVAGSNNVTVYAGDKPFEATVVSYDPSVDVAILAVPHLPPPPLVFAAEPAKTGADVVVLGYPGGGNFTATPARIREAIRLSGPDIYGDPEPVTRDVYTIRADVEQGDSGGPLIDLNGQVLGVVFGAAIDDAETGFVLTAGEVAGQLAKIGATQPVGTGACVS
Mtb FBA confirm: confirmation of M. tuberculosis fructose-bisphosphate aldolase inhibitors | shares compounds with FBA Mtb inh | purified M. tuberculosis FBA, fluorescence read-out | inhibition, % at 1 µM | 5,600 compounds, 78% hits | AID 651616;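 note: 0% = vehicle wells and 100% = reference inhibitor wells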
GDH-TPI counter-2: counter-screen for M. tuberculosis FBA inhibitors: GDH-TPI coupled enzyme inhibition. shares compounds with FBA Mtb inh. GDH-TPI coupled enzyme counterscreen, fluorescence. inhibition, % at 1 µM. 5,600 compounds, 81% hits; in the data active = inhibition above about 10%
GDH-TPI dose: inhibits GDH-TPI coupling enzymes in dose response. shares compounds with FBA Mtb inh. 170 compounds, 79% hits. GDH-TPI coupled enzyme assay, fluorescence, artifact counterscreen. AID 652145. IC50, µM; call rule not given here
An asterisk follows results filed as active; ? = inconclusive; / = not tested or not shown; + = active, no number. Cut-off read from the data, not from the text of the source, unless noted: active = inhibition above about 27%; inactive = the rest.

SMILES | Mtb betalactam | GDH-TPI counter-1 | FadD28 binding | Mtb UGM inh | FBA Mtb inh | Rv3671c protease | Mtb FBA confirm | GDH-TPI counter-2 | others
O=C(NCc1cccc(C(F)(F)F)c1)c1ccc2sc(C3=C[C@@H](O)[C@@H](O)[C@@H](CO)O3)nc2c1 | / | 13.3 | -2.2 | / | 2.5 | / | / | /
COc1ccc(NC(=O)C2(C)CCN2C2Cc3ccccc3C2)cc1OC (stereo unspecified) | / | -4.6 | -2.6 | / | 1.8 | / | / | /
CC1(C(=O)N(CC(=O)NC2CCCC2)Cc2ccccc2)CC(=O)N=C2C=CC=CN21 (stereo unspecified) | 0.9 | 6.5 | -2.3 | -2.1 | 109.2* | -0.9 | 139.6* | 108.5*
CN1C(=O)c2ccccc2N(C)C1c1ccc(F)cc1 (stereo unspecified) | 2.3 | 0.8 | -2.1 | -1.8 | 53.6* | / | 40.1* | 34.8*
C[C@H](NS(=O)(=O)c1ccccc1)C(=O)OCC(=O)NC(=O)Nc1ccc2c(c1)OCCO2 | 63.4 | 4.9 | -1.2 | -0.3 | -1.3 | 5.0 | / | /
c1cc(Nc2ncnc3sc4c(c23)CCC4)ccn1 | 1.4 | 5.0 | -1.5 | -1.3 | 60.1* | -2.9 | 8.5 | -4.2
O=C1CC2(CCN(C(=O)c3cccc(F)c3)CC2)Oc2ccccc21 | -15.4 | 7.7 | -0.4 | 5.2 | 9.1 | -0.1 | / | /
NC(=O)c1nsc(C(=O)N(c2ccccc2)C(C(=O)NCc2ccc(F)cc2)c2ccc(O)cc2)c1N (stereo unspecified) | -4.1 | 4.5 | -4.3 | 1.9 | 36.7* | -17.2 | -1.5 | -4.7
O=C(O)c1ccccc1O | -2.6 | 12.1 | -0.4 | 2.2 | 46.4* | 8.7 | 7.2 | -2.6
O=C(CC[C@H]1O[C@@H](n2cnc3c(NC(=O)c4ccccc4)ncnc32)[C@H](O)[C@@H]1O)NCc1nc2ccccc2[nH]1 | / | / | -2.9 | / | -5.0 | / | / | /
COc1ccc(/C=C2\OC(=O)c3c(OC)cccc32)cc1OC | 7.2 | 6.4 | 0.3 | 0.3 | 30.4* | 3.7 | 124.8* | 96.6*
Cc1cc2c(c(=O)n1CCc1ccccc1)C(c1ccco1)C(C#N)=C(N)O2 (stereo unspecified) | 2.0 | 5.5 | -1.4 | 1.6 | 40.1* | 2.1 | 1.9 | -3.0
COc1cc2c(cc1OC)C(=NO)CCCC2 | / | 12.4 | -2.6 | / | 1.2 | / | / | /
Cc1ccccc1-c1nc(S(=O)(=O)c2ccccc2)c(NCCN2CCOCC2)o1 | / | 11.1 | -0.8 | / | -0.7 | / | / | /
COc1ccccc1N1CCN(C(=O)COc2cc(C)cc3oc(=O)cc(C)c23)CC1 | 5.6 | 3.5 | -2.4 | 1.3 | 4.7 | 0.2 | / | /
CCCc1cc(=O)oc2cc(OCC(=O)N3CCC(C(=O)O)(c4ccccc4)CC3)ccc12 | -6.5 | 21.6 | -1.9 | 0.2 | 76.2* | -3.8 | 101.4* | 81.3*
O=C(NCCS(=O)(=O)N1CCN(c2ccc(F)cc2)CC1)C12CC3CC(CC(C3)C1)C2 | -4.0 | -4.6 | -0.6 | -0.6 | 0.6 | 0.5 | / | /
O=C(COc1ccc2c(c1)C(=O)CC1(CCCCC1)O2)NCc1ccccc1 | -1.0 | 2.2 | -0.6 | 1.1 | 36.4* | 2.4 | 62.5* | 48.4*
CCC(C)NC(=O)c1ccc(N2CC3CC(C2)c2cccc(=O)n2C3)c(NC(=O)c2c(F)cccc2F)c1 (stereo unspecified) | / | 13.3 | -2.0 | / | -1.0 | / | / | /
CCc1nc2ccc(C(=O)NCCCn3ccnc3)cn2c1N(C)CCC(C)C | / | 7.4 | -0.7 | / | -1.7 | / | / | /
COc1ccc(C2C3=C(CCCC3=O)Nc3n[nH]c(C)c32)cc1OC (stereo unspecified) | -5.3 | 7.5 | -2.1 | 1.1 | -1.4 | -7.0 | / | /
O=C(O)c1cc(NN=Nc2cccc([N+](=O)[O-])c2)cc([N+](=O)[O-])c1 | -6.7 | 24.5 | 4.9 | -3.1 | -2.3 | -9.5 | / | /
Cc1cc(C)cc(N2CC(O)=C(c3nc4ccccc4c(=O)[nH]3)C2=N)c1 | -5.0 | 5.7 | -7.3 | -1.5 | 34.3* | -1.4 | 2.6 | 0.3
CCOC(=O)CCc1c(C)c2ccc(OCC(=O)OC(C)C)cc2oc1=O | 7.9 | 12.6 | 0.9 | -0.3 | 66.7* | 0.3 | 54.1* | 41.4*
CCCNC(=O)c1oc2ccc3c(c2c1C)C(=O)CC(C)(C)O3 | 10.5 | 11.9 | -3.1 | -1.8 | 36.2* | 8.1 | 54.6* | 51.3*
SMILES | Mtb betalactam | GDH-TPI counter-1 | FadD28 binding | Mtb UGM inh | FBA Mtb inh | Rv3671c protease | Mtb FBA confirm | GDH-TPI counter-2 | others
O=C(NCC1CCCO1)C1CCC(N2C(=O)c3ccccc3C2=O)CC1 (stereo unspecified) | 5.1 | 4.1 | -2.1 | 0.0 | 1.4 | -8.5 | / | /
C=C1c2cc(OC)ccc2NC(=O)N1CC | -6.6 | 12.8 | -0.4 | -1.8 | 34.3* | 1.0 | 3.2 | 2.0
Clc1ccc(N2N=C(c3cccs3)CC2c2ccco2)cc1 (stereo unspecified) | 2.8 | 3.4 | -2.0 | 0.5 | 81.0* | 2.1 | 82.3* | 55.1*
C=CCOc1cccn2c(N(C=O)Cc3ccccc3)c(CC)nc12 | / | 2.7 | -0.4 | / | 0.7 | / | / | /
CN(C)CCNC(=O)c1cccn(Cc2cc(C(F)(F)F)cc(C(F)(F)F)c2)c1=O | -1.6 | 12.3 | -2.3 | 1.3 | 61.5* | 8.1 | 1.9 | -2.1
Cc1ccc(C(=O)CCC(=O)Nc2cccc(C)c2)cc1 | 4.2 | 8.6 | -0.9 | 1.6 | 1.8 | / | / | /
COCCn1cc(C(=O)NCc2ccco2)c2c3ccccc3n(C)c2c1=O | -0.7 | 14.2 | -0.1 | 1.1 | 90.9* | -6.5 | + | +
COCCCNC(=O)c1cc2c(-c3cccc(OC)c3)nn(C)c2s1 | -11.1 | 10.8 | -7.4 | 2.0 | 89.1* | -8.7 | 119.4* | 107.5*
Cc1cccc(C(=O)O)c1O | / | 0.7 | 1.7 | / | 38.4* | / | 87.4* | 51.5*
Cc1ccc(C(=O)N2N=C(c3cccc(NS(C)(=O)=O)c3)CC2c2cccs2)cc1 (stereo unspecified) | 1.9 | 2.0 | -1.8 | 0.2 | 0.0 | -16.6 | / | /
COc1cccc(C(=O)c2ccccc2NC(C)=O)c1 | / | -5.3 | -2.5 | / | -0.3 | / | / | /
N#CCc1nn2c(-c3ccccc3)ccnc2c1C#N | 9.4 | 13.8 | / | -2.3 | 68.7* | -7.8 | 120.9* | 91.5*
Cc1ccc(C)c(S(=O)(=O)Nc2ccccc2C(=O)Nc2ccc(S(=O)(=O)Nc3ncccn3)cc2)c1 | 11.6 | -1.6 | -1.7 | 2.5 | 106.5* | -18.3 | + | +
Nc1nc2ccc(S(=O)(=O)c3ccc4nc(N)sc4c3)cc2s1 | -1.4 | 7.8 | -0.5 | -3.1 | 28.5* | -15.9 | 72.2* | 49.0*
Cc1ccc(C)c(NC(=O)C2CC(=O)N(C3CCCCC3)C2)c1 (stereo unspecified) | -2.9 | -5.9 | 1.1 | -1.2 | -1.3 | -1.1 | / | /
CCCC(=O)N1CCN(c2nc(CC(C)C)c3c(c2C#N)CCC3)CC1 | 35.5 | 9.1 | -0.8 | 0.9 | 31.6* | 5.6 | 159.2* | 119.6*
Cc1ccc2nc(-c3ccc(O)cc3)oc2c1 | 2.0 | 3.7 | -0.9 | -0.2 | 65.9* | -5.8 | 67.8* | 45.8*
O=c1c(-c2ccccc2)c(O)c2ccccc2n1-c1ccccc1 | 0.5 | 19.0 | -0.3 | 2.4 | 31.6* | -1.7 | 86.9* | 73.3*
Cc1c(Nc2c3ccccc3nc3ccccc23)c(=O)n(-c2ccccc2)n1C | -0.9 | 6.4 | -1.3 | 2.1 | 108.8* | -3.2 | -2.1 | -0.6
